Sampled rows, rich in hits. Any-hit rate of the full collection: about 2.4%.
D2 PAM-1 = D2 dopamine receptor (human) potentiation; HEK293 T-REx D2, calcium flux, EC20 dopamine potentiation; potentiation, % at 10 µM; hit rate 0.34% among 340,000;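 active = potentiation over 3 SD above the plate norm, cut at about 30% in these data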; note: 0% is about no effect
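Tetracycline-induced Hek293 Trex D2 cells, force-coupled to calcium, loaded with no-wash calcium dye. Compound added with 180 s kinetic read for agonism, then EC20 dopamine and a further 180 s read for potentiation.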
D2 PAM-2 = human D2 receptor positive allosteric modulation. P14416. DiscoveRx D2 beta-arrestin cells, luminescence, 90 min; 100% = 57 uM dopamine signal. potentiation, % (concentration not given with the values). hit rate 0.23% among 360,000. AID 624464; in the data active = potentiation above about 50%; inconclusive = mostly about 30% to 49%
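PathHunter D2 cells, attached overnight at 37 deg C, received compound in DMSO plus dopamine at EC20 (50 nM final) for 90 min at 37 deg C. Beta-arrestin recruitment was read as luminescence after 1 h with detection reagent at ambient temperature.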
D2 ag-1 = agonists of human D2 dopamine receptor (beta-arrestin) | P14416 | DiscoveRx PathHunter D2 beta-arrestin, luminescence, 90 min; 100% = 57 uM dopamine signal | activation, % (concentration not given with the values) | hit rate 0.084% among 360,000 | AID 624465; in the data active = activation above about 40%; inconclusive = between about 15% and that limit
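Agonist mode: compounds alone added to overnight-plated D2 PathHunter cells for 90 min at 37 C, with 57 uM final dopamine (EC100) defining full response. Beta-arrestin recruitment detected by chemiluminescent reagent, read after 1 h at ambient temperature.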
D2 antag = antagonizes the human D2 dopamine receptor; inhibition, % at 10 µM; HEK293 TREx D2 cells, calcium flux, dopamine EC80; AID 485344; hit rate 2% among 340,000; P14416; in the data active = inhibition above about 30%; inactive = below that, where a call was filed; note: 0% is about no effect
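HEK293 T-REx D2 cells, tet-induced, calcium dye no-wash. Cpd pintool add, 180 s kinetic, then EC80 DA, 180 s kinetic. Ca flux read.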
D2 ag-2 = agonists of human D2 dopamine receptor. AID 485358. P14416. activation, % at 2 µM. HEK293 T-REx D2 cells, calcium flux agonist mode. hit rate 0.53% among 340,000;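 active = activation over 3 SD above normal in the single-dose calcium agonist read, cut at about 30% in these data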; note: 0% is about no effect
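Calcium-flux readout, 1 cycle/sec over 180 s following compound pin transfer, in inducible HEK293 Trex D2 cells (force-coupled); dopamine controls included. Positive calcium responses during this window marked compounds as potential agonists.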
D3 arrestin ag = D3 receptor agonism confirmed, beta-arrestin readout; Potency, µM (doses to about 76.9 µM), inactives show top-dose activation, hits mostly activators; shares compounds with D2 ag-2; DiscoveRx D3 beta-arrestin cells, luminescence, 90 min; hit rate 4% among 2,300;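 note: potency is the fitted concentration of half-maximal effect; 100% = dopamine control response; nearly all actives have a fitted effect of over 70% in size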
Target sequence (P35462 whole entry, looked up): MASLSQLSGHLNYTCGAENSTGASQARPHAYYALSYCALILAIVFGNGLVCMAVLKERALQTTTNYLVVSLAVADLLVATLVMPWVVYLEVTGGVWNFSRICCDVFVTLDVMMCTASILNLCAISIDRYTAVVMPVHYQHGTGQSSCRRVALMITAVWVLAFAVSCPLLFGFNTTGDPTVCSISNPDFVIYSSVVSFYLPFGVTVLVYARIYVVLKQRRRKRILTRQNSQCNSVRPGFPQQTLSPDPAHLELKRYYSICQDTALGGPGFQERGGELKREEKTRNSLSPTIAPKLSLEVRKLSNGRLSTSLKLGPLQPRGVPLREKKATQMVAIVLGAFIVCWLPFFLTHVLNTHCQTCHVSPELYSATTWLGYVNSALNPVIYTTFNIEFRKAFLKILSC
D2 ag-3 = D2 receptor agonism, beta-arrestin counterscreen | shares compounds with D2 ag-2 | Potency, µM (series often up to 76.9 µM), inactives show at the highest dose activation, hits mostly activators | DiscoveRx PathHunter D2 beta-arrestin, luminescence, 90 min; response scale: percent relative to full dopamine signal | hit rate 5.9% among 2,300; note: potency is the fitted concentration of half-maximal effect; % of control where 0% means no effect; nearly all actives have a fitted effect of over 70% in size
* hit, by the source's call. Unless noted, calls come from the whole dose curve; as a rule, active = well fitted activation curve with a large enough effect; inconclusive = small, poorly fitted or top-dose-only effect; inactive = flat fitted curve, though single readings scatter.

What do the screens show for `O=C(CN1CCCCC1)N1CCN(c2ccccc2)CC1`?
D2 PAM-1: -6; D2 PAM-2: -1; D2 ag-1: -5; D2 antag: 23; D2 ag-2: 2

What do the screens show for `Cc1ccc(Cl)cc1N1CCN(C(=O)c2cccn2-c2nnc(N3CCCC3)s2)CC1`?
D2 PAM-1: 3; D2 ag-2: 1

How did CCCn1c(-c2ccc(OC)cc2)nc2ccccc21 do in these assays?
D2 PAM-1: -13; D2 PAM-2: 6; D2 ag-1: 10; D2 antag: -12; D2 ag-2: 21; D3 arrestin ag: -3%; D2 ag-3: inconclusive

Results for O=C(c1cccc(S(=O)(=O)Nc2ccccc2Cl)c1)N1CCN(c2ccccc2O)CC1 ?
D2 PAM-1: 7; D2 PAM-2: -1; D2 ag-1: 15; D2 antag: 14; D2 ag-2: 0; D3 arrestin ag: 11%; D2 ag-3: 8%

Results for Cc1ccc(-n2c(N)cc(=O)nc2SCC(=O)N2CCN(c3ccccc3)CC2)cc1 ?
D2 PAM-1: -30; D2 PAM-2: -22; D2 ag-1: 9; D2 antag: 64*; D2 ag-2: 66*; D3 arrestin ag: -30%; D2 ag-3: 9%

Results for CC(/C=C/c1ccccc1)=N\NC(=S)NC(C)C ?
D2 PAM-1: -17; D2 PAM-2: -22; D2 ag-1: -9; D2 antag: 2; D2 ag-2: 31*; D3 arrestin ag: -4%; D2 ag-3: -6%

How did CN=c1scc(-c2ccc(F)cc2)n1/N=C/c1ccc(O)c(O)c1 do in these assays?
D2 PAM-2: inconclusive; D2 ag-1: 103*; D2 antag: 76*; D2 ag-2: 32*; D3 arrestin ag: 13µM*; D2 ag-3: 32µM*

Results for O=C(O)CN1C(=O)NC2(CCOc3ccccc32)C1=O (configuration not stated) ?
D2 PAM-1: -3; D2 PAM-2: -10; D2 ag-1: -2; D2 antag: -1; D2 ag-2: 1

How did COc1cccc(N2CC(=O)N(NC(=O)CSc3nc(C)cc(C)c3C#N)CC2=O)c1 do in these assays?
D2 PAM-1: -12; D2 PAM-2: -2; D2 ag-1: -4; D2 antag: 19; D2 ag-2: 43*; D3 arrestin ag: -12%; D2 ag-3: -3%

How did COCCCNC(=O)c1ccc2c(c1)N=C(C)c1c(C)ccc(C)c1S2 do in these assays?
D2 PAM-1: 3; D2 ag-2: -1

Results for CC(=O)N1CCN(S(=O)(=O)c2cccc(C(=O)OCC(=O)N(CCC#N)c3ccc(F)cc3)c2)CC1 ?
D2 PAM-1: 14; D2 PAM-2: -4; D2 ag-1: -3; D2 antag: 7; D2 ag-2: 0; D3 arrestin ag: -8%; D2 ag-3: -4%

How did CC(C)OP(=O)(c1ccc(N(C)C)cc1)C(O)c1ccccc1F (configuration not stated) do in these assays?
D2 PAM-1: -3; D2 PAM-2: -8; D2 ag-1: -4; D2 antag: -7; D2 ag-2: 0

How did O=C(CN1CCN(c2ccccn2)CC1)Nc1ccc2ccccc2c1 do in these assays?
D2 PAM-1: -15; D2 PAM-2: -13; D2 ag-1: 3; D2 antag: 22; D2 ag-2: 28; D3 arrestin ag: -2%; D2 ag-3: 18%

How did COC(=O)C(C)NC(=O)N1CCN(c2nnc(C)c3c(C)n(-c4ccc(Cl)cc4)nc23)CC1 (configuration not stated) do in these assays?
D2 PAM-1: -7; D2 ag-2: 0

What do the screens show for `O=C(Cn1cc(SCc2ccccc2F)c2ccccc21)N1CCCCCC1`?
D2 PAM-1: -8; D2 ag-2: 0

Results for O=C(CCN1CCN(c2ccccc2)CC1)Nc1ccccc1 ?
D2 PAM-1: -27; D2 PAM-2: 1; D2 ag-1: 4; D2 antag: 53*; D2 ag-2: 73*; D3 arrestin ag: 9%; D2 ag-3: 23%

Results for COC(=O)c1cc2c(ccn2-c2ccc(F)cc2)n1Cc1ccc(OC)cc1 ?
D2 PAM-1: 3; D2 PAM-2: -6; D2 ag-1: 4; D2 antag: 28; D2 ag-2: 5; D3 arrestin ag: -14%; D2 ag-3: inconclusive

What do the screens show for `N#Cc1ccsc1NC(=O)CN1CCN(c2ccccc2)CC1`?
D2 PAM-1: -24; D2 PAM-2: 1; D2 ag-1: 13; D2 antag: 23; D2 ag-2: 48*; D3 arrestin ag: 5%; D2 ag-3: 19%

How did CC1(C)CC(=O)N(CC(=O)NC2CCCC2)c2ccccc2S1(=O)=O do in these assays?
D2 PAM-1: -1; D2 PAM-2: -2; D2 ag-1: -2; D2 antag: 4; D2 ag-2: 2

Results for CCOc1ccc(S(=O)(=O)N2Cc3ccccc3CC2C(=O)Nc2ccc(NC(C)=O)cc2)cc1 (configuration not stated) ?
D2 PAM-1: 10; D2 ag-2: -1

Results for CC1(C)CC(=O)C=C(/C=C/c2ccccc2)C1 ?
D2 PAM-1: 10; D2 PAM-2: -15; D2 ag-1: -4; D2 antag: -7; D2 ag-2: -2; D3 arrestin ag: -5%; D2 ag-3: 0%

How did O=C(CCc1ccc(O)c(O)c1)NNC(=S)NCCc1ccccc1 do in these assays?
D2 PAM-1: -25; D2 PAM-2: 8; D2 ag-1: 10; D2 antag: 29; D2 ag-2: 46*; D3 arrestin ag: inconclusive; D2 ag-3: 13%

Results for CNC(=S)Nc1cc2oc3ccccc3c2cc1OC ?
D2 PAM-1: -19; D2 PAM-2: 7; D2 ag-1: 2; D2 antag: 14; D2 ag-2: 57*; D3 arrestin ag: -2%; D2 ag-3: 16%

Results for Nc1ccn(CC(=O)NCc2ccc3[nH]ccc3c2)c(=O)n1 ?
D2 PAM-1: -2; D2 PAM-2: -5; D2 ag-1: -4; D2 antag: 7; D2 ag-2: 0; D3 arrestin ag: 12%; D2 ag-3: inconclusive

How did COc1cccc(/C=N/NC(=O)CCc2c(C)n[nH]c2C)c1 do in these assays?
D2 PAM-1: 9; D2 PAM-2: -9; D2 ag-1: 1; D2 antag: -14; D2 ag-2: 0

What do the screens show for `O=C(Nc1ccon1)c1nc[nH]c1C(=O)N1CCc2ccccc2C1`?
D2 PAM-1: 0; D2 PAM-2: -10; D2 ag-1: -2; D2 antag: -6; D2 ag-2: 0; D3 arrestin ag: -1%; D2 ag-3: -4%

Screening data as filed in PubChem BioAssay.
